# Source: PubChem
# In the library only some 1.6% were active in any assay of this set; here they are far more common.
# GFP derepression: epigenetic modulators derepressing GFP locus in mouse cells; mouse C127i GFP locus derepression, cytometry, 30 h; Potency, µM (doses to about 46.1 µM), inactives show at the top dose GFP derepression (activation); hit rate 0.09% among 68,000; AID 597; further: % of control where 0% means no effect
#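 Locus derepression in mouse mammary C127i cells whose integrated CMV-GFP reporter is normally silent; GFP expression after 30 h compound treatment was quantified by counting fluorescent cells.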
# p53ts 39C tox: p53ts cell cytotoxicity, nonpermissive temperature. Potency, µM (top dose mostly 46.1 µM), for the others: top-dose activity change, negative = cell killing, most hits filed as cytotoxic. hit rate 1.5% among 130,000. H1299-p53A138V viability at 39C, ATP luminescence, 24 h. AID 902; further: potency means the concentration at half of the fitted maximal effect; on the % scale 0 is the no-effect control and ±100 the full control effect; nearly all actives have a fitted effect of over 55% in size
# HBB splice mod: hemoglobin beta splicing modulation; HBB splicing reporter cell assay, activation; EGFP reporter with mutant IVS2-654 intron; response scale: normalised to 500 nM splice-correcting PNA; Potency, µM (top dose mostly 46.1 µM), for inactives: at the top dose activation, usual class: activators; hit rate 0.06% among 65,000; AID 925; further: potency means the concentration at half of the fitted maximal effect; 0% is about no effect
#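 HeLa cells stably expressing EGFP interrupted by mutant beta-globin intron 2 (IVS2-654), 500/well in 2% FCS. Treated with compound for 2 days at 37C. Splicing correction scored as total well GFP intensity (488 nm excitation, 500-520 nm emission); 500 nM antisense PNA served as control.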
# p53ts 32C tox: kills p53ts cells at the permissive temperature; Potency, µM (highest dose often 46.1 µM), inactives show at the top dose activity change, negative = cytotoxicity, hits mostly cytotoxic; H1299-p53A138V at 32C, ATP luminescence viability, 24 h; hit rate 0.93% among 130,000;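 further: potency means the concentration at half of the fitted maximal effect; 0% = DMSO and -100% = full killing by reference compound; nearly all actives have a fitted effect of over 55% in size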
#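 Cells: H1299 p53ts (A138V), 600/well, pre-incubated 16–30 h at 37C. Cpd up to 46 uM, 24 h, 32C. Readout: ATPlite luminescence, 20 min RT. Normalization: DMSO vs tamoxifen 100 uM. AC50 by Hill equation.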
# Imprint erasure: inducers of genomic imprint erasure in mouse ES cells; mouse ES Peg3-LacZ reporter, beta-gal luminescence, 40 h; Potency, µM (titrated, usually from 60.7 µM), without a hit: at the highest dose activity change, positive = activation, usual class: activators; hit rate 0.02% among 110,000; AID 1948; further: potency means the concentration at half of the fitted maximal effect
#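 Gelatin-coated wells received 300 freshly trypsinized female ES cells with a Peg3LacZ-Neo reporter on the maternal allele, then incubated 40 hours at 37C. BetaGlo was added for 5 minutes at room temperature before a single luminescence read.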
# UbGFP stabilizer: inhibits proteasome, raising ubiquitin-GFP reporter fluorescence; Ubiquitin-GFP reporter cells, proteasome inhibition, GFP fluorescence; response scale: untreated = 0%, 10 µM MG-132 = 100%; Potency, µM (top dose mostly 45.9 µM), without a hit: at the highest dose activation (GFP accumulation), most hits filed as activators; 67,000 tested, under 10 active; active means well fitted activation curve with a large enough effect, not every such curve was filed as active; inconclusive means small, poorly fitted or top-dose-only effect, or another doubt; inactive means no such curve, though single readings can be large or run the other way; further: potency means the concentration at half of the fitted maximal effect
#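 U2OS cells stably expressing ubiquitin(G76V)-GFP, seeded overnight in 0.5% FBS medium, were exposed to compounds (qHTS, 46 uM to 2.9 nM) for 4 hr at 37 °C. GFP-positive cells were counted by laser cytometry (488 ex/515 em), normalized between basal and 10 uM MG-132.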
# Active calls of the source: *; ? = inconclusive; nt = not tested or not shown; [ ] = another dose, or the depositor's remark. Unless noted, the call rests on the fitted dose curve; in most records, active means well fitted curve in the direction sought with a large enough effect; inconclusive means small, poorly fitted or top-dose-only effect, or another doubt; inactive means no such curve, though single readings can be large; an effect the other way counts as inactive or inconclusive.
SMILES,GFP derepression,p53ts 39C tox,HBB splice mod,p53ts 32C tox,Imprint erasure,UbGFP stabilizer
O=CC(=O)c1ccccc1,nt,15%,0%,-8%[1.84 µM],-13%,nt
CCOC(=O)c1ccc(NS(=O)(=O)c2ccc3[nH]c4c(c3c2)CCCCC4)cc1,nt,16µM*,nt,?,-13%[10.9 µM],nt
c1ccc(CCNc2c3c(nc4ncnn24)CCC3)cc1,0%,-4%,1%,0%,-18%,-2%
O=C(Nc1ccccc1C(F)(F)F)c1ccc2oc(=O)c(S(=O)(=O)c3ccc(F)cc3)cc2c1,nt,13µM*,nt,10µM*,-6%[10.9 µM],nt
CC1CCN(c2ccc(-c3cccc(NS(=O)(=O)c4ccc(Cl)s4)c3)nn2)CC1,nt,4µM*,nt,6.3µM*,-8%[10.9 µM],nt
O=C(Cn1cnc2ccccc2c1=O)OCCCCN1C(=O)c2ccccc2C1=O,2%,-5%,-1%,5%,-12%,-1%
O=C(Nc1ccc2c(c1)nc1n2CCSC1)c1ccccc1,0%,6.3µM*,2%[0.369 µM],3.2µM*,-74%,nt
COc1ccc(-n2c(=O)c(-c3cccs3)nc3cnc(Nc4ccccc4)nc32)cc1,-3%[9.22 µM],-5%,10%,-20%,11%,20%
O=C(CCCn1c(=O)c2cccn2c2ccccc21)NCCc1ccc(Cl)cc1,nt,13µM*,nt,10µM*,-22%[10.9 µM],nt
O=C(NC1CC1)c1ccc(-c2nc3ccccc3s2)s1,0%,0.4µM*,2%[57.5 µM],0.5µM*,-83%,4%
C=CS(=O)(=O)c1ccc(Oc2ccc(S(=O)(=O)C=C)cc2)cc1,0%,10µM*,nt,-84%,-23%,1%
COc1ccc2cnnc(SCC(=O)Nc3ccc(C(=O)O)cc3)c2c1OC,nt,15%,nt,nt,nt,nt
CN(C(=O)c1cccc(Nc2ccc(-c3ccc4c(c3)OCCO4)nn2)c1)C1CCCCC1,nt,11µM*,nt,13µM*,nt,nt
O=C(COc1ccc(Br)cc1Cl)Nc1ncn[nH]1,nt,?,nt,2.5µM*,-19%[10.9 µM],nt
COc1ccccc1C(=O)Nc1ccc2c(c1)nc(CN1CCN(C(C)=O)CC1)n2C,0%,9%,-1%,20%,-24%,-2%
O=C(Nc1ccc(CN2CCOCC2)cc1)c1cc2ccccc2o1,0%,10µM*,-3%,10µM*,-3%,11%
COC(=O)c1ccc(CSc2nc(N)cc(N)n2)cc1,-3%,?,0%,13µM*,-20%,-4%
COc1ccc(NC(=O)CSc2nnc(NC(=O)NC3CCCCC3)s2)cc1OC,nt,7.9µM*,nt,10µM*,-8%[10.9 µM],nt
COc1ccc(CC(=O)Nc2ccc(S(=O)(=O)NCC3CCCO3)cc2)cc1 (stereo not given),0%,2%,1%,5%,-10%,3%
Cc1c(NS(C)(=O)=O)cccc1-c1nc2ccccc2s1,nt,?,nt,?,-34%[10.9 µM],nt
O=C(Nc1ccc2oc(-c3cc(Br)ccc3Cl)nc2c1)c1cc2ccccc2o1,nt,5µM*,nt,?,-2%[10.9 µM],nt
Nc1ccc2oc(-c3cccc(Br)c3)nc2c1,0%,?,0%,?,-63%,5%
Cc1cc(OCCn2c(C3CC(=O)N(Cc4ccc(F)cc4)C3)nc3ccccc32)ccc1Cl (stereo not given),nt,0%,nt,-1%,10%[10.9 µM],nt
CCOC(=O)N1CCN(C(=O)c2cc(-c3ccc(OCC)cc3)nc3ccccc23)CC1,5%,10µM*,-5%[57.5 µM],5µM*,-17%,-1%
Cc1cccc(OCCCCn2c(C3CC(=O)N(c4ccccc4Cl)C3)nc3ccccc32)c1 (stereo not given),nt,16µM*,nt,?,-3%[10.9 µM],nt
SMILES,GFP derepression,p53ts 39C tox,HBB splice mod,p53ts 32C tox,Imprint erasure,UbGFP stabilizer
Cc1c(N2C(=O)SC(CC(=O)O)C2=O)c(=O)n(-c2ccccc2)n1C (stereo not given),6%[20.6 µM],nt,nt,nt,nt,nt
c1ccc(-c2noc(-c3ccc4ccccc4c3)n2)nc1,-2%,0.63µM*,-1%,0.32µM*,-91%,9%
Cc1cccc(C)c1OCCn1c(CCNC(=O)C2CCCCC2)nc2ccccc21,nt,?,nt,17%,-6%[10.9 µM],nt
CCn1c(SCC(=O)N2CCc3ccccc3C2)nc2sc(C)c(C)c2c1=O,nt,3%,nt,16%,nt,nt
CCCC[C@@H]1C[C@H]1C(NC(=O)c1cccnc1)c1ccc(Cl)cc1 (stereo not given in full),nt,13µM*,0%,?,-22%,nt
CC(C)c1ccc(OCc2nc(-c3ccccn3)no2)c(Br)c1,0%,?,-2%[57.5 µM],?,-58%,-1%
COC(=O)c1[nH]c2cccc(C)c2c1NC(=O)CN1CCN(C(=O)c2ccco2)CC1,0%,15%,1%[0.369 µM],1%,7%,-1%
Cc1ccc(C(C)C)c(OCC(=O)Nc2cccc(-c3nc4ncccc4o3)c2)c1,nt,16µM*,nt,?,-8%[10.9 µM],nt
NC(=O)C1CCN(C2CC(=O)N(c3cccc(F)c3)C2=O)CC1 (stereo not given),2%,8%,-2%[57.5 µM],-1%,13%,0%
CCCCN(CCCC)CC(O)Cn1cc(/C=C/C(=O)c2ccccc2)c2ccccc21 (stereo not given),nt,?,nt,?,-14%[10.9 µM],nt
Cc1ccc(CNC(=O)c2nc(S(=O)(=O)Cc3ccc(C)cc3)ncc2Cl)cc1,nt,13µM*,nt,16µM*,-8%[10.9 µM],nt
COc1ccc(C(=S)N(C)C)cc1OC,nt,2%,nt,0%,nt,nt
CCOc1ccc(NC(=O)c2ccccc2O)cc1,0%,7.9µM*,0%,7.9µM*,-67%,0%
Fc1ccc(Cc2cn3cc(-c4ccccc4)nc3s2)cc1,nt,2.5µM*,nt,3.2µM*,-20%[10.9 µM],nt
O=C(CNC1=NCCC1)c1ccc2c(c1)OCCO2,-5%[20.6 µM],nt,nt,nt,nt,nt
CC(=O)c1ccc(NC(=O)/C=C/c2ccc(C)o2)cc1,nt,10µM*,nt,7.9µM*,-11%[10.9 µM],nt
C=CCNC(=S)NNC(=O)c1ccc(Br)cc1,nt,15%,nt,nt,nt,nt
CC1(C)CCCC(C)(C)N1CC(O)COCCOc1ccc(Br)cc1 (stereo not given),nt,4.5µM*,nt,?,nt,nt
CCN1CCN(Cc2ccc(NC(=O)Nc3ccccc3Cl)cc2)CC1,nt,7.9µM*,-2%,10µM*,-16%,3%
O=C(c1ccccc1F)N1CCC(O)(c2cccnc2)CC1,-1%,-8%,nt,-2%,-2%,-1%
CC(=O)c1ccc(NC(=O)CSc2nnc(NC(=O)NC3CCCCC3)s2)cc1,nt,7.9µM*,nt,7.1µM*,-18%[10.9 µM],nt
CCN(CC)S(=O)(=O)c1ccc2c(c1)c(=O)c(C(=O)NCc1ccccc1Cl)cn2C,nt,6.3µM*,nt,?,28%[10.9 µM],nt
Cc1cccc(CNC(=O)CS(=O)(=O)c2cccc3nsnc23)c1,nt,-15%,nt,4%,20%[10.9 µM],nt
COc1ccc(-c2nnc(SCC(=O)Oc3c(C)cccc3C)o2)cc1OC,nt,23%,nt,-5%,-7%[10.9 µM],nt
